Reference: PubChem BioAssay
Results filed as inconclusive are left out. For part of these data: Potency and affinity values are given separately. Activity calls are given as the source filed them. Unless noted, how the calls were made is not given here.

Legend:
[1] = P. berghei load reduction in hepatocytes – cell-based, HepG2, luciferase luminescence, HepG2 viability, primary screen (AID 624349; in the data active means parasite load remaining mostly below about 12%, no sharp cut-off; inactive means mostly above about 10%;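 further: 100% = mean of DMSO negative control wells on the same plate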); conditions: P. berghei liver stage in HepG2, luciferase luminescence, concentration not given here; parasite load remaining: stronger effect = lower value; viability: measured here: HepG2 viability without parasites
[2] = test system: Neuropilin-2 / VEGF-C interaction (human); assay: small molecules blocking Neuropilin-2/VEGF-C interaction – biochemical, microplate binding format, z-score (AID 743281); conditions: microplate NRP2/VEGF-C binding assay; stronger effect = lower value
[3] = modulation of C. elegans fzo-1 (AID 1259413);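 further: fzo-1 mutant C. elegans worms in liquid wells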; conditions: C. elegans fzo-1 modulator screen, mean read-out; stronger effect = higher value
[4] = EMT-state selective cytotoxicity in co-culture – imaging, PC-3E GFP, TEM4-18 mCherry, primary screen (AID 1345086;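 active means compounds killing one labelled cell type while sparing the other, by normalised counts and ratio limits, not self-fluorescent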;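 further: cells exposed to compound for 72 h before imaging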;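 on red/green cell ratio (normalised): normalised mesenchymal count divided by normalised epithelial count so high means epithelial killing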); conditions: PC-3E GFP / TEM4-18 mCherry co-culture, imaging cell counts, at 1 µM
[5] = test system: Aerobactin synthetase IucA (Klebsiella pneumoniae); assay: inhibition of K. pneumoniae IucA enzyme – biochemical, Tocris library, absorbance (AID 1345561); conditions: purified IucA enzyme assay, absorbance (OD) read-out; stronger effect = lower value;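 tested at 8 µM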;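 further: 100% = enzyme without compound and 0% = no enzyme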
[6] = viability loss in pontine glioma line – cell-based, SU-DIPG-XIII, MIPE4.0, CellTiter-Glo, qHTS, dose response (AID 1347061; cut-off not given, nearly all actives have AC50 up to about 37 µM;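 further: cells exposed to compound for 48 hours before readout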); conditions: CellTiter-Glo ATP luminescence
[7] = viability loss in pontine glioma line – cell-based, SU-DIPG-IV, MIPE4.0, CellTiter-Glo, qHTS, dose response (AID 1347063; cut-off not given, nearly all actives have AC50 up to about 30 µM;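 further: compound exposure lasted 48 hours before the viability readout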); conditions: CellTiter-Glo ATP luminescence
[8] = growth inhibition of DIPG cells – cell-based, MIPE4.0 library, CellTiter-Glo luminescence, qHTS (AID 1347066; cut-off not given, nearly all actives have AC50 up to about 30 µM;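 further: cells exposed to compound for 48 hours before readout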); conditions: SU-DIPG-VI viability, CellTiter-Glo ATP luminescence
[9] = viability loss with induced miR-34 in A549 – imaging, A549 dox-inducible miR-34, nuclei and caspase counts, primary screen (AID 1347080;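 active means compounds whose cell count with miR-34 switched on is under 0.7 times the count with it off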); conditions: A549 miR-34 inducible, Hoechst nuclei count, 48 h
[10] = target: NAD(+) hydrolase SARM1 (Homo sapiens) (UniProt Q6SZW1); assay: blocking NAD cleavage by SARM1 SAM-TIR – cell lysate, NAD-Glo luminescence (AID 1508614;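 active means compound whose remaining NAD level is above about 45 nM, limit read from the data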); conditions: SAM-TIR HEK293T lysate NADase, at 1 µM, stronger effect = higher value
Sequence of NAD(+) hydrolase SARM1 (Homo sapiens) (Q6SZW1 whole entry, looked up, the tested form may be a part): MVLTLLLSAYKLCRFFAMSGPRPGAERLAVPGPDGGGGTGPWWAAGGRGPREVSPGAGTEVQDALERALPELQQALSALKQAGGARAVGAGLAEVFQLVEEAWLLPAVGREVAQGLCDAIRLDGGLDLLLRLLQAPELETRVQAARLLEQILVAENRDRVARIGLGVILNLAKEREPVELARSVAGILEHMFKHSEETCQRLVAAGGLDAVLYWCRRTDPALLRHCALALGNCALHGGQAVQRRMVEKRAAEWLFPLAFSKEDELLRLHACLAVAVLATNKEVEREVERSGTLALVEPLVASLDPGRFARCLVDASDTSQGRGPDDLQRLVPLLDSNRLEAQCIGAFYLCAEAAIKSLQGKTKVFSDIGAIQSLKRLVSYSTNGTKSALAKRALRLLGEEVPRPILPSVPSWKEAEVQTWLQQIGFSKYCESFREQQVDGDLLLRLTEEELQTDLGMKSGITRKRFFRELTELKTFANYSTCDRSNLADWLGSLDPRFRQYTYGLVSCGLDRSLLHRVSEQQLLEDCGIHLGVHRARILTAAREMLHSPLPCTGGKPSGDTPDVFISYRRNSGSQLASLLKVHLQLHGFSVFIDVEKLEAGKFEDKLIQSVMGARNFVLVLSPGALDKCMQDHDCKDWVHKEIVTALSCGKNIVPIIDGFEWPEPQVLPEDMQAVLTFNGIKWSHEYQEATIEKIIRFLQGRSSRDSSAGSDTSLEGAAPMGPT

[11] = target: Mitogen-activated protein kinase 7 (Homo sapiens) (UniProt Q13164); assay: Gal4-ERK5 driven luciferase induction – cell-based, HTS, primary screen (AID 1508626;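 active means luciferase signal above three times the same-plate solvent-only control wells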;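 further: luciferase driven by Gal4-ERK5 fusion binding five Gal4 sites before minimal TATA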); conditions: HeLa Gal4-ERK5 transactivation, 18 h, at 5 µM, stronger effect = higher value
Sequence of Mitogen-activated protein kinase 7 (Homo sapiens) (Q13164 whole entry, looked up, the tested form may be a part): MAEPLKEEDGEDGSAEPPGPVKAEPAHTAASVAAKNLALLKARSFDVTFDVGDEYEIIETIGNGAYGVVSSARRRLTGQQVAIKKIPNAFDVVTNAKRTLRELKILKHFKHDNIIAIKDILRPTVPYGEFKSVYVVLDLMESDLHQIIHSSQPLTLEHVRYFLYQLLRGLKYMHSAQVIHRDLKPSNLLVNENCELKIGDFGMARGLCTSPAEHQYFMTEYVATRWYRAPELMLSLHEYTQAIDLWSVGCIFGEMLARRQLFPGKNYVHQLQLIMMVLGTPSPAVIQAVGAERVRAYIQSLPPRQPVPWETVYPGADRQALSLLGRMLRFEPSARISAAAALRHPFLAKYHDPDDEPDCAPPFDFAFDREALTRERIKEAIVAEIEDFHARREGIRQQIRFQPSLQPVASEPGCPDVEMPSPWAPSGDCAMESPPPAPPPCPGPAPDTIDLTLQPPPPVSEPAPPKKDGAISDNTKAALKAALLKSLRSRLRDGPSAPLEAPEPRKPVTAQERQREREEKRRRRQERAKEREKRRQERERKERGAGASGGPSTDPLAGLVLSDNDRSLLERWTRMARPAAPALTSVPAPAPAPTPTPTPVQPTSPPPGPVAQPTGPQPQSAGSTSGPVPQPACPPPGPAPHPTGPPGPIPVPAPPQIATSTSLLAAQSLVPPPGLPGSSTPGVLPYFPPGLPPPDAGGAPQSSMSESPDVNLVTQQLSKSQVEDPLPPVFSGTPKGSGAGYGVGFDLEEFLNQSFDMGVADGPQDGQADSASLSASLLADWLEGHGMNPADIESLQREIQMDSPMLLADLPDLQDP

[12] = galactose survival enhancers in mitochondrial complex I cybrids – cell-based, galactose medium, ATP luminescence, primary screen (AID 1645843;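 active means z-score of at least 1.8 in each of two replicates, scored against plate mean and spread of sample wells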;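 further: positive z means more ATP and so rescue of galactose-driven cybrid death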); conditions: complex I mutant cybrid cells, 72 h, stronger effect = higher value
F380Y = assay: BK channel mutant inhibitors and activators – cell-based, U2OS BacMam, thallium flux, beta subunits, selectivity assay, profiling panel (AID 1259406;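 active means thallium flux through the channel raised or lowered by more than 3 SD from vehicle-only wells, actives on both sides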;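 further: initial slope of Thallos dye fluorescence rise after thallium is added; log ratio against the mean of 0.3% DMSO vehicle wells on the same plate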); conditions: U2OS BacMam BK variants, at 30 µM
F380Y/beta1 = assay: as above; conditions: U2OS BacMam BK variants, at 30 µM
F380Y/beta2Delta = assay: as above; conditions: U2OS BacMam BK variants, at 30 µM
F380Y/beta4 = assay: as above; conditions: U2OS BacMam BK variants, at 30 µM
[13] = target: Calcium-activated potassium channel subunit alpha-1 (Homo sapiens) + Leucine-rich repeat-containing protein 26 (Homo sapiens) (UniProt Q12791+Q2I0M4); assay: as above; conditions: U2OS BacMam BK variants, F380Y/Slo1WT/gamma1, at 30 µM
Sequence of Calcium-activated potassium channel subunit alpha-1 (Homo sapiens) + Leucine-rich repeat-containing protein 26 (Homo sapiens) (Q2I0M4 whole entry, looked up, one chain of several): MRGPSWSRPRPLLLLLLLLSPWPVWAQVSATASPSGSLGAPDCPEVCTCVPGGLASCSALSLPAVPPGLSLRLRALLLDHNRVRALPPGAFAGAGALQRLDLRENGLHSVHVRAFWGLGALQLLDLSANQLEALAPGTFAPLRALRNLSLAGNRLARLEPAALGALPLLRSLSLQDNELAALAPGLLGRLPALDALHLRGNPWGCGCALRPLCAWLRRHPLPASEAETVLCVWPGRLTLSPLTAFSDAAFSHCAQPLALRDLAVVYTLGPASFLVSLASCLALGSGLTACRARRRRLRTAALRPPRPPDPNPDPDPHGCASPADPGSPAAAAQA

R275C = assay: as above; conditions: U2OS BacMam BK variants, at 30 µM
R275C/beta1 = assay: as above; conditions: U2OS BacMam BK variants, at 30 µM
R275C/beta2Delta = assay: as above; conditions: U2OS BacMam BK variants, at 30 µM
R275C/beta4 = assay: as above; conditions: U2OS BacMam BK variants, at 30 µM
R275C/Slo1WT/beta2 = assay: as above; conditions: U2OS BacMam BK variants, at 30 µM
[14] = antimalarial activity against Dd2 strain (AID 2302;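 active means growth inhibition above 50% at the single 2 µM test dose, taken to imply half-maximal potency below 2 µM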;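 further: 0% = DMSO untreated growth and 100% = chloroquine plus artemisinin killed control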); conditions: P. falciparum Dd2 in RBCs, LDH growth readout, 72 h; at 2 µM; stronger effect = higher value
[15] = human hepatoma cell viability loss – ATP luminescence, cytotoxicity control for P. falciparum antimalarial project, primary screen (AID 2303;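 active means inhibition above 50%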;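 further: 0% = DMSO wells and 100% = digitonin-killed cells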); conditions: HepG2 viability, 24-48 h, at 10 µM, stronger effect = higher value
[16] = target: L-lactate dehydrogenase (Plasmodium falciparum (isolate CDC / Honduras)) (UniProt Q27743); assay: PfLDH activity inhibition – cell lysate, 3D7 strain, counter-screen for P. falciparum growth inhibition project (AID 2304);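 further: 0% = vehicle and 100% = reference inhibitor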; conditions: P. falciparum 3D7 crude extract, LDH APAD/NBT absorbance; at 2 µM; stronger effect = higher value
Sequence of L-lactate dehydrogenase (Plasmodium falciparum (isolate CDC / Honduras)) (Q27743 whole entry, looked up): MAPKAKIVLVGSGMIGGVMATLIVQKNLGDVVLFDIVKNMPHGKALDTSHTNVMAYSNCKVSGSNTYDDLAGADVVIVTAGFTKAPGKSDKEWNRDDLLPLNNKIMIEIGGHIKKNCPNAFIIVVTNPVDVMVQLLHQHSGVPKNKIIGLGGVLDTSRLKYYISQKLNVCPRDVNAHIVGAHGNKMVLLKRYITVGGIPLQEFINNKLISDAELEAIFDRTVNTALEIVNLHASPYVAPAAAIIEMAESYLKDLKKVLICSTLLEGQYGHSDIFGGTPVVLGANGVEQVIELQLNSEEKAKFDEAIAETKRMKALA

[17] = inhibition of 3D7 malaria parasite growth – strain 3D7 (AID 2306);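 further: 0% = DMSO wells and 100% = chloroquine plus artemisinin control wells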; conditions: P. falciparum 3D7 erythrocytic growth, LDH absorbance, 72 h; at 2 µM; stronger effect = higher value
[18] = target: Calcium-dependent protein kinase 1 (Plasmodium falciparum (isolate 3D7)) (UniProt P62344); assay: PfCDPK1 kinase inhibitors, biochemical, TCAMS library (AID 1159585; cut-off not given, nearly all actives have IC50 up to about 0.98 µM;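 further: inhibitors leave more ATP so luminescence rises with inhibition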); conditions: recombinant PfCDPK1, Kinase-Glo ATP depletion luminescence
Sequence of Calcium-dependent protein kinase 1 (Plasmodium falciparum (isolate 3D7)) (P62344 whole entry, looked up): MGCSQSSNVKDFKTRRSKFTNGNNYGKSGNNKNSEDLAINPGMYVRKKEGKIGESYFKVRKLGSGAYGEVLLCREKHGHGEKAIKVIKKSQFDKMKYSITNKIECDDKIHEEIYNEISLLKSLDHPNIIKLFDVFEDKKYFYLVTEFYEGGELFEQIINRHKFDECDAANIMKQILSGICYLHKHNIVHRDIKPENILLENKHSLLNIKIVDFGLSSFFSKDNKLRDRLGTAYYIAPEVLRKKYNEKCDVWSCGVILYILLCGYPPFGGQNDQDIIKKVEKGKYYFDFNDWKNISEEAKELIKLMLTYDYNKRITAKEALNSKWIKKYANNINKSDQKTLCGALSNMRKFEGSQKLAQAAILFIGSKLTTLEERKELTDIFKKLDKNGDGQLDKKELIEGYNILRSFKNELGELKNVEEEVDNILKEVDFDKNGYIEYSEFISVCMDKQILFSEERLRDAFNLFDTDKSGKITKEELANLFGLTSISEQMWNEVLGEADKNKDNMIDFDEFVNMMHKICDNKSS

[19] = target: Plasmodium falciparum protein kinase 6 (PK6, PF3D7_1337100) (UniProt Q8IDW1); assay: PfPK6 kinase inhibitors, biochemical, TCAMS library (AID 1159586); conditions: recombinant PfPK6, Kinase-Glo ATP depletion luminescence
Sequence of Plasmodium falciparum protein kinase 6 (PK6, PF3D7_1337100) (Q8IDW1 1-305): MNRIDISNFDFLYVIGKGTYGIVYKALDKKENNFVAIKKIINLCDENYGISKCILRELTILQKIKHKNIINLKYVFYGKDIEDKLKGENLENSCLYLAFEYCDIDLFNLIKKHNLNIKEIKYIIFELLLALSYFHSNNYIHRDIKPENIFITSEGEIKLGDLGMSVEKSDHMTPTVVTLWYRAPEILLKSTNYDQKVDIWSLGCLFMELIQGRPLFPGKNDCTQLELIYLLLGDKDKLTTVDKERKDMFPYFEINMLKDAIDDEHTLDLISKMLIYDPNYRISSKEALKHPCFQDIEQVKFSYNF

[20] = target: Protein kinase 7 (PK7), Plasmodium falciparum 3D7 (PF3D7_0213400) (UniProt Q7YTF7); assay: inhibition of Plasmodium PK7 catalytic activity – biochemical, TCAMS antimalarial set, Kinase-Glo luminescence (AID 1159587); conditions: recombinant PfPK7, Kinase-Glo ATP depletion luminescence
Sequence of Protein kinase 7 (PK7), Plasmodium falciparum 3D7 (PF3D7_0213400) (Q7YTF7 1-343): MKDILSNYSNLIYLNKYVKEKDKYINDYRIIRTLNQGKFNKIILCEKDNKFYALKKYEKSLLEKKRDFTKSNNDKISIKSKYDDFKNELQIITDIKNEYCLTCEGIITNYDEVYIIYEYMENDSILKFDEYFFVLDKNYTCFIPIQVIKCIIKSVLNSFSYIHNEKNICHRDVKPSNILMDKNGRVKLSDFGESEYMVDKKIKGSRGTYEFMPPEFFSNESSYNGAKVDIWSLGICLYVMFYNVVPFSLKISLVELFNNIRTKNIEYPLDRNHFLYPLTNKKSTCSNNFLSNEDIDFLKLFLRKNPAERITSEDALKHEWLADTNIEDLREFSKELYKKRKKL

[21] = target: Calcium-dependent protein kinase 4 (Plasmodium falciparum (isolate 3D7)) (UniProt Q8IBS5); assay: PfCDPK4 kinase inhibitors, biochemical, TCAMS library (AID 1159588; cut-off not given, nearly all actives have IC50 up to about 0.91 µM); conditions: recombinant PfCDPK4, Kinase-Glo ATP depletion luminescence
Sequence of Calcium-dependent protein kinase 4 (Plasmodium falciparum (isolate 3D7)) (Q8IBS5 whole entry, looked up): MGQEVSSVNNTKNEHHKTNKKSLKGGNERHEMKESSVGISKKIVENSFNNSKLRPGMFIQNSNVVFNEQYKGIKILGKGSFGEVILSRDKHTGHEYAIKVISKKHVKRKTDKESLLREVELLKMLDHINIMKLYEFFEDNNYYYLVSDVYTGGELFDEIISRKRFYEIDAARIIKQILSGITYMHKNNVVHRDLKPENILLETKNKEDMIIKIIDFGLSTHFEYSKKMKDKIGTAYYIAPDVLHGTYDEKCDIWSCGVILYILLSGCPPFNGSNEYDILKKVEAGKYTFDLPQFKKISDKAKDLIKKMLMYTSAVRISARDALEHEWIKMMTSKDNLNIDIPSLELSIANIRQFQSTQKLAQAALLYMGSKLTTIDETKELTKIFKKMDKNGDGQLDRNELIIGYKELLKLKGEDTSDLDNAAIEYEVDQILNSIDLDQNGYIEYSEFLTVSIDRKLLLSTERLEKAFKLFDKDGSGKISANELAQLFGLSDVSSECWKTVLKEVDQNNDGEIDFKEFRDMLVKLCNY

Q: For `CCOC(=O)c1cncn1[C@H](C)c1ccccc1`, which parasite load remaining [1] is on record?
A: 110% (inactive)

Q: What about the viability [1] of the same compound?
A: 75.6%

Q: And the z-score [2]?
A: 0.0538 (inactive)

Q: What about the mean signal [3] of the same compound?
A: 274 (inactive)

Q: And the red/green cell ratio (normalised) ([4]; actives lie on both sides)?
A: 0.98 (inactive)

Q: What about the normalised cell number ([4]; measured here: epithelial PC-3E GFP cell survival) of the same compound?
A: 0.95

Q: What about the normalised cell number ([4]; measured here: mesenchymal TEM4-18 mCherry cell survival) of the same compound?
A: 0.93

Q: And the remaining activity [5]?
A: 122% (inactive)

Q: And the outcome [6]?
A: inactive

Q: And the outcome [7]?
A: inactive

Q: What about the outcome [8] of the same compound?
A: inactive

Q: And the fold change ([9]; stronger effect = lower value)?
A: 0.964 (inactive)

Q: What about the fold change ([9]; measured here: relative caspase fold change +Dox/-Dox) of the same compound?
A: 0.785

Q: What about the cell count ([9]; measured here: total cells with miR-34 induction, stronger effect = lower value) of the same compound?
A: 9210

Q: What about the cell count ([9]; measured here: total cells without miR-34 induction) of the same compound?
A: 9560

Q: What about the remaining NAD [10] of the same compound?
A: 10 nM (inactive)

Q: And the luciferase signal [11]?
A: 52 AU (inactive)

Q: And the z-score [12]?
A: -0.35 (inactive)

Q: What about the log fold change Tl+ flux (F380Y) of the same compound?
A: -0.0483 (inactive)

Q: And the log fold change Tl+ flux (F380Y/beta1)?
A: -0.0564 (inactive)

Q: And the log fold change Tl+ flux (F380Y/beta2Delta)?
A: -0.0261 (inactive)

Q: And the log fold change Tl+ flux (F380Y/beta4)?
A: -0.0155 (inactive)

Q: And the log fold change Tl+ flux [13]?
A: 0.0279 (inactive)

Q: And the log fold change Tl+ flux (R275C)?
A: 0.000434 (inactive)

Q: And the log fold change Tl+ flux (R275C/beta1)?
A: 0.000109 (inactive)

Q: What about the log fold change Tl+ flux (R275C/beta2Delta) of the same compound?
A: 0.0419 (inactive)

Q: What about the log fold change Tl+ flux (R275C/beta4) of the same compound?
A: 0.0313 (inactive)

Q: What about the log fold change Tl+ flux (R275C/Slo1WT/beta2) of the same compound?
A: 0.023 (inactive)

Q: What does the source list for `OC(CNC1CCCCCCC1)c1ccc(Cl)c(Cl)c1` (stereo not drawn)?
A: growth inhibition [14]: 99% (active); inhibition [15]: 17% (inactive); inhibition [16]: -5% (inactive); growth inhibition [17]: 100% (active); outcome [18]: inactive; outcome [19]: inactive; outcome [20]: inactive; outcome [21]: inactive

Q: Which growth inhibition [14] does the source give for `FC(F)(F)c1cccc(N2CCC(CN3CCC(c4c[nH]c5ccccc45)CC3)CC2)n1` here?
A: 10% (inactive)

Q: And the inhibition [15]?
A: 41% (inactive)

Q: And the inhibition [16]?
A: -3% (inactive)

Q: What about the growth inhibition [17] of the same compound?
A: 84% (active)

Q: What about the outcome [18] of the same compound?
A: inactive

Q: What about the outcome [19] of the same compound?
A: inactive

Q: And the outcome [20]?
A: inactive

Q: And the outcome [21]?
A: inactive

Q: With `CCC(C)(C)N[C@@H](C)[C@@H](O)c1ccc(C(F)(F)F)cc1` as the compound, how does the growth inhibition [14] read?
A: 90% (active)

Q: And the inhibition [16]?
A: 2% (inactive)

Q: And the growth inhibition [17]?
A: 97% (active)

Q: What about the outcome [18] of the same compound?
A: inactive

Q: What about the outcome [19] of the same compound?
A: inactive

Q: And the outcome [20]?
A: inactive

Q: What about the outcome [21] of the same compound?
A: inactive

Q: For `CCC1=C[C@@H]2CN(C1)Cc1c([nH]c3ccccc13)[C@@](C(=O)OC)(c1cc3c(cc1OC)N(C)[C@H]1[C@@](O)(C(=O)OC)[C@H](O)[C@]4(CC)C=CCN5CC[C@]31[C@@H]54)C2`, which growth inhibition [14] is on record?
A: 99% (active)

Q: And the inhibition [16]?
A: -1% (inactive)

Q: And the growth inhibition [17]?
A: 98% (active)

Q: What about the outcome [18] of the same compound?
A: inactive

Q: And the outcome [19]?
A: inactive

Q: What about the outcome [20] of the same compound?
A: inactive

Q: And the outcome [21]?
A: inactive

Q: For `O=C(NC1CCC(CN2CCC(c3c[nH]c4ccccc34)CC2)CC1)c1cc2cccc([N+](=O)[O-])c2[nH]1` (stereo not drawn), which growth inhibition [14] is on record?
A: 101% (active)

Q: And the inhibition [15]?
A: 36% (inactive)

Q: And the inhibition [16]?
A: -1% (inactive)

Q: And the growth inhibition [17]?
A: 103% (active)

Q: What about the outcome [18] of the same compound?
A: inactive

Q: What about the outcome [19] of the same compound?
A: inactive

Q: What about the outcome [20] of the same compound?
A: inactive

Q: And the outcome [21]?
A: inactive

Q: Which growth inhibition [14] does the source give for `O=C(NC1CCN(CCc2c[nH]c3ccc(F)cc23)CC1)c1ncc(-c2ccccc2)[nH]1` here?
A: 69% (active)

Q: And the inhibition [15]?
A: -3% (inactive)

Q: And the inhibition [16]?
A: -1% (inactive)

Q: What about the growth inhibition [17] of the same compound?
A: 102% (active)

Q: And the outcome [18]?
A: inactive

Q: And the outcome [19]?
A: inactive

Q: And the outcome [20]?
A: inactive

Q: What about the outcome [21] of the same compound?
A: inactive

Q: Which growth inhibition [14] does the source give for `O=C(/C=C/c1ccc(Cl)c(Cl)c1)NC1CCC(CN2CCC(c3c[nH]c4ccccc34)CC2)CC1` (stereo not drawn) here?
A: 85% (active)

Q: What about the inhibition [15] of the same compound?
A: 27% (inactive)

Q: And the inhibition [16]?
A: 5% (inactive)

Q: And the growth inhibition [17]?
A: 101% (active)

Q: And the outcome [18]?
A: inactive

Q: What about the outcome [19] of the same compound?
A: inactive

Q: And the outcome [20]?
A: inactive

Q: What about the outcome [21] of the same compound?
A: inactive

Q: With `NC(=NCCCCCCN=C(N)/N=C(\N)c1ccc(Cl)cc1)/N=C(\N)c1ccc(Cl)cc1` as the compound, how does the growth inhibition [14] read?
A: 99% (active)

Q: And the inhibition [15]?
A: 10% (inactive)

Q: What about the inhibition [16] of the same compound?
A: -9% (inactive)

Q: What about the growth inhibition [17] of the same compound?
A: 98% (active)

Q: And the outcome [18]?
A: inactive

Q: What about the outcome [19] of the same compound?
A: inactive

Q: What about the outcome [20] of the same compound?
A: inactive

Q: And the outcome [21]?
A: inactive

Q: With `O=c1[nH]c(=S)[nH]c(O)c1C=C1C=CC=N1` as the compound, how does the log fold change Tl+ flux (F380Y) read?
A: 0.0328 (inactive)

Q: And the log fold change Tl+ flux (F380Y/beta1)?
A: 0.0561 (inactive)

Q: And the log fold change Tl+ flux (F380Y/beta2Delta)?
A: 0.06 (inactive)

Q: What about the log fold change Tl+ flux (F380Y/beta4) of the same compound?
A: 0.0563 (inactive)

Q: And the log fold change Tl+ flux [13]?
A: 0.0242 (inactive)

Q: What about the log fold change Tl+ flux (R275C) of the same compound?
A: 0.0249 (inactive)

Q: What about the log fold change Tl+ flux (R275C/beta1) of the same compound?
A: 0.101 (inactive)

Q: What about the log fold change Tl+ flux (R275C/beta2Delta) of the same compound?
A: 0.0741 (inactive)

Q: What about the log fold change Tl+ flux (R275C/beta4) of the same compound?
A: 0.0391 (inactive)

Q: What about the log fold change Tl+ flux (R275C/Slo1WT/beta2) of the same compound?
A: -0.0255 (inactive)

Q: What does the source list for `Cc1cc(O)cc2c(C3CCN(CC4CCN(C(=O)/C=C/c5ccc(Cl)c(Cl)c5)CC4)CC3)c[nH]c12`?
A: growth inhibition [14]: 100% (active); inhibition [15]: 33% (inactive); inhibition [16]: 3% (inactive); growth inhibition [17]: 101% (active); outcome [18]: inactive; outcome [19]: inactive; outcome [20]: inactive; outcome [21]: inactive
